Rv3671c inh – inhibits the M. tuberculosis serine protease Rv3671c | P9WHR9 | inhibition, % at 5.96 µM | 320,000 compounds, 0.048% hits; in the data active means inhibition above about 38%;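 further: extracellular domain of Rv3671c used as enzyme; 0% = enzyme with DMSO and 100% = no enzyme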
Target sequence (P9WHR9 whole entry, looked up, the tested form may be a part): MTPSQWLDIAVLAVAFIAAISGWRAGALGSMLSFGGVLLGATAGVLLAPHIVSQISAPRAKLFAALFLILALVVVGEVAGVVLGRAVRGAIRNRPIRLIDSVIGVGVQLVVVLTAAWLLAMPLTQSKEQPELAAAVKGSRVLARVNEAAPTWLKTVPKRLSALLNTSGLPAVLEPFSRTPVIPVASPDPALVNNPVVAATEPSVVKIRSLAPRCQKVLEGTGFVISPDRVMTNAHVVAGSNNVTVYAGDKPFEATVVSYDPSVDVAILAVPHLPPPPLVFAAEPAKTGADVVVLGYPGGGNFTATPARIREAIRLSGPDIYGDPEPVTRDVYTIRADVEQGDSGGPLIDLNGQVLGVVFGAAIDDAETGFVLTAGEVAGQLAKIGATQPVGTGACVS
GDH-TPI counter-1 – counter-screen for M. tuberculosis FBA inhibitors: GDH-TPI coupled enzymes | GDH-TPI coupled enzyme counterscreen, NADH absorbance | inhibition, % at 4.8 µM | 360,000 compounds, 1.2% hits | AID 588335; in the data active means inhibition above about 30%;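 further: 0% = DMSO wells and 100% = wells lacking the enzyme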
FBA Mtb inh – inhibitors of M. tuberculosis fructose-bisphosphate aldolase; AID 588726; inhibition, % at 1 µM; P9WQA3; 360,000 compounds, 2.3% hits; purified M. tuberculosis FBA, fluorescence read-out;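 further: 0% = vehicle and 100% = reference inhibitor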
UGM FP inh – blocks M. tuberculosis UGM enzyme | inhibition, % at 10 µM | purified UGM, fluorescence polarization probe displacement | P9WIQ1 | 320,000 compounds, 0.06% hits; in the data active means inhibition above about 10%, passing the limit was not always enough
Mtb FBA inh conf – confirmation of M. tuberculosis fructose-bisphosphate aldolase inhibitors; shares compounds with FBA Mtb inh; inhibition, % at 1 µM; purified M. tuberculosis FBA, fluorescence read-out; 5,600 compounds, 78% hits; AID 651616;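 further: 0% = vehicle wells and 100% = reference inhibitor wells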
GDH-TPI counter-2 – counter-screen for M. tuberculosis FBA inhibitors: GDH-TPI coupled enzyme inhibition | shares compounds with FBA Mtb inh | GDH-TPI coupled enzyme counterscreen, fluorescence | inhibition, % at 1 µM | 5,600 compounds, 81% hits | AID 652141; in the data active means inhibition above about 10%
Active calls of the source: *; / = not tested or not shown; + = active, no number. Shown are actives, neighbours in structure and some others; about 3.5% of the full set was active somewhere. Unless noted, no stated cut-off is given here; in the data, active means inhibition above about 27%; inactive means the rest.

SMILES | Rv3671c inh | GDH-TPI counter-1 | FBA Mtb inh | UGM FP inh | Mtb FBA inh conf | GDH-TPI counter-2
COC(=O)c1ccc(-c2sc3nc(N4CCOCC4)c4c(c3c2N)CCCC4)o1 | 8 | / | / | 1 | / | /
O=C(O)CCc1nn2c3ccccc3nc2n(CCN2CCCCC2)c1=O | -1 | 20 | 35* | 4 | 117* | 88*
COC(=O)c1sc(-c2ccc(C(C)(C)C)cc2)cc1NC(=O)c1ccccc1C(=O)O | -16 | 23 | 4 | -5 | / | /
Nc1cc(Cl)nc(N/N=C/c2ccccc2[N+](=O)[O-])n1 | 2 | 7 | 1 | 1 | / | /
Cn1c(N)nc2ccccc2c1=O | -4 | -1 | 28* | 0 | 34* | 22*
N#Cc1nc(-c2ccc(OCc3ccc(Cl)cc3)cc2)oc1N1CCC(C(N)=O)CC1 | 4 | 1 | 9 | 0 | / | /
COCCNC(=O)c1oc2ccc3c(c2c1C)C(O)CC(C)(C)O3 (stereo unspecified) | / | 11 | 38* | -2 | 52* | 42*
Cc1ccc(C(=O)N/C(=C/c2ccc(-c3cc(C(F)(F)F)ccc3Cl)o2)C(=O)NCc2cccnc2)cc1 | -28 | 30 | 5 | 0 | / | /
Cc1cc(-c2ccccc2)nc(N/N=C/c2ccco2)n1 | 4 | 16 | -1 | -2 | / | /
Cc1cccn2c(=O)c3cc(C(N)=S)c(=N)n(CCCOC(C)C)c3nc12 | -1 | 16 | 63* | 2 | 6 | 0
Fc1cccc(Cc2c(-c3cccc(Cl)c3)nc3c4ccccc4ccn23)c1 | / | / | 6 | / | / | /
CCOC(=O)c1[nH]c2cc(OC)c(OC)cc2c1NC(=O)C(C)N1CCN(Cc2ccccc2)CC1 (stereo unspecified) | 5 | 14 | 47* | 1 | + | +
Cc1cc2c(=O)cc(-c3ccccc3)oc2c(C(=O)O)c1C | / | / | 39* | / | 56* | 48*
Cc1cccc(NC(=O)CCc2nnc3ccc(NCc4ccco4)nn23)n1 | -2 | 0 | 0 | -4 | / | /
O=S(=O)(Nc1ccc(-c2nc3ccccc3o2)cc1)c1ccccc1 | -18 | 43* | 87* | 4 | 131* | 110*
Cc1c(Br)c(=O)oc2c(C)c(O)ccc12 | -10 | 14 | 41* | -1 | 196* | 169*
COc1ccc(-c2oc3ccccc3c2C(=O)OCc2ccc(O)cc2)cc1 | -9 | 12 | 74* | 1 | 60* | 64*
COc1ccc2[nH]c3c(=O)n4c(nc3c2c1)SCC4 | -15 | 8 | 50* | 2 | 12 | 10
CN(C(=O)Cn1nnc(-c2cccnc2)n1)C1CCCCC1 | -8 | / | / | -3 | / | /
COc1ccc(NC(=O)N2CCCC2C(=O)NCc2cccs2)cc1 (stereo unspecified) | 2 | -12 | -2 | 1 | / | /
N#C/C(=C\c1c(Oc2ccccc2F)nc2ccccn2c1=O)C(=O)NC1CCS(=O)(=O)C1 (stereo unspecified) | 0 | 4 | 28* | -1 | 106* | 84*
N=c1oc2ccc3ccccc3c2cc1C(N)=S | -3 | 5 | 104* | -1 | 33* | 17*
CN(C(=O)CSc1cc(C(=O)c2nccn2C)c2ccccc2n1)c1ccccc1 | -2 | 11 | -2 | 4 | / | /
Cc1cccc(COc2ccc(/C=C3/C(=O)N(C)C(=S)N3C)cc2)c1 | -3 | 14 | -2 | 0 | / | /
O=C1C=C(c2ccc(OC(F)(F)F)cc2)C[C@@H](c2ccc(Cl)cc2)C1 | -6 | 5 | -1 | 1 | / | /
SMILES | Rv3671c inh | GDH-TPI counter-1 | FBA Mtb inh | UGM FP inh | Mtb FBA inh conf | GDH-TPI counter-2
Cc1cc(OC(C)C(=O)NCc2ccncc2)c2c3c(c(=O)oc2c1)CCC3 (stereo unspecified) | -4 | 9 | 64* | 2 | 133* | 93*
COc1ccc2oc(C(=O)OC(C)C(=O)N3C(C)CCCC3C)c(C)c2c1 (stereo unspecified) | -1 | 18 | 62* | 5 | 51* | 31*
CCN(C(=O)CCS(=O)(=O)c1ccc2c(c1)oc(=O)n2C)c1ccc(OC)cc1 | -11 | -5 | 5 | 2 | / | /
c1ccc(-c2ccc3ccccc3n2)cc1 | -12 | 7 | 0 | 1 | / | /
NC(=O)c1ccc(NCCc2cccs2)cc1 | / | / | 4 | / | / | /
CC(=O)Oc1ccc2c(=O)c(-c3ccccc3)c(C)oc2c1 | -4 | 3 | 43* | 0 | 49* | 43*
OC[C@@H]1CN(Cc2cccc(C(F)(F)F)c2)C[C@H](n2cnc3c(NC4CC4)ncnc32)O1 | / | 4 | -3 | / | / | /
Cc1c(Cc2ccccc2)c(=O)oc2cc(OCC(=O)NC(Cc3ccc(Cl)cc3)C(=O)O)ccc12 (stereo unspecified) | -11 | 13 | 92* | 3 | 170* | 151*
CCN(CC)C(=O)Cc1c(O)c2ccccc2[nH]c1=O | 19 | 19 | 29* | 1 | 98* | 70*
CC(=O)N1CCC2(CC1)CC(=O)c1cc(OCC(=O)NCc3ccc(C)cc3)ccc1O2 | -3 | 3 | 51* | 1 | -6 | -4
O=C(CSc1n[nH]c(-c2ccncc2)n1)Nc1ccc(Cl)c(C(=O)O)c1 | 0 | 1 | 0 | 3 | / | /
CC[C@@H](C)[C@H](NC(=O)Cc1c(C)c2c(cc(C)c3c(C)coc32)oc1=O)C(=O)O | / | 8 | 64* | 3 | 112* | 94*
Cc1nn(-c2ccc(F)cc2F)c2c1-c1nc(N3CCCC3)ncc1CC2 | -1 | 2 | 30* | -3 | + | +
CCOc1ccc(-c2nc(CCl)cs2)cc1OC | 4 | 2 | 46* | 3 | 41* | 19*
Cc1cc(=O)oc2c(C)c(OC(C)C(=O)NC(Cc3c[nH]c4ccc(O)cc34)C(=O)O)ccc12 (stereo unspecified) | 0 | 17 | 11 | 1 | / | /
CC(C)C(=O)NNC(=O)c1cc2sccc2s1 | 0 | 13 | -3 | 0 | / | /
Cn1c2ccc(F)cc2c2ncn(Cc3ccco3)c(=O)c21 | -3 | 10 | 32* | -1 | 98* | 91*
COc1cc(-c2ccc3cc(OC)c(OC)c(OC)c3c2)cc(OC)c1OC | / | 1 | 45* | / | 8 | 6
COc1ccc(-c2nc3ccc(Cl)cn3c2NC2CCCCC2)cc1SC1CCCCC1 | 2 | 24 | 1 | / | / | /
CCOC(=O)CNS(=O)(=O)c1ccc2c3c(cccc13)C(=O)N2CC | 1 | 9 | 59* | 1 | 46* | 41*
O=C(c1ccc(C(=O)N2CCCc3ccccc32)s1)N1CCCc2ccccc21 | -3 | 13 | -2 | -5 | / | /
Cc1ccc(CNC(=O)C(C)C2Sc3ccccc3NC2=O)cc1 (stereo unspecified) | 4 | -2 | -1 | 0 | / | /
CCOc1ccc(-c2cn3ccccc3n2)cc1 | 7 | 4 | 44* | -2 | 116* | 69*
Cc1cc(=O)oc2cc(OCC(=O)NC3CC(C)(C)NC(C)(C)C3)ccc12 | -7 | 16 | 21 | 1 | / | /
